Assay outcomes: PubChem BioAssay, National Center for Advancing Translational Sciences (NCATS)
ALOX12 inh: ALOX12 (human) lipoxygenase inhibition | P18054 | purified 12hLO, xylenol orange hydroperoxide absorbance | Potency, µM (titrated, usually from 108 µM), for inactives: at the highest dose activity change, negative = inhibition, hits mostly inhibitors | 1.1% of 580,000 active; note: potency is the fitted concentration of half-maximal effect
Target sequence (P18054 whole entry, looked up): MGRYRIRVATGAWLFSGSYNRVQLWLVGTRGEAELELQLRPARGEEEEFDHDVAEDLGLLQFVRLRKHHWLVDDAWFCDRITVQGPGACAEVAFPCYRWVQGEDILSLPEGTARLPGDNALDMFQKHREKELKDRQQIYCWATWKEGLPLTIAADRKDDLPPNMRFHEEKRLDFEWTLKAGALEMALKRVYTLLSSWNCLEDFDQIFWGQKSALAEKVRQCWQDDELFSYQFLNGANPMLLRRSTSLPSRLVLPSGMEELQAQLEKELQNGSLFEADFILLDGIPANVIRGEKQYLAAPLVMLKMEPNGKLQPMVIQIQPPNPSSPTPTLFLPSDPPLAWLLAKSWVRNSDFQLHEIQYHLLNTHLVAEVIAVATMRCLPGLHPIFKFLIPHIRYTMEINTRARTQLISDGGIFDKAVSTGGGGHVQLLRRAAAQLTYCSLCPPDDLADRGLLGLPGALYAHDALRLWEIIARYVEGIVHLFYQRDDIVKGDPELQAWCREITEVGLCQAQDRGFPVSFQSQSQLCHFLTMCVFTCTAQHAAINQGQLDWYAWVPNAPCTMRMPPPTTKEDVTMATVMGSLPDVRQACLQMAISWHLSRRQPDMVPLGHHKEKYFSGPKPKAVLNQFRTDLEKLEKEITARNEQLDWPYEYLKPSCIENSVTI
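Hydroperoxide product was detected by ferrous iron/xylenol orange as the 573 to 405 nm absorbance ratio. Arachidonic acid at 40 uM (final) was turned over for 30 min at room temperature by 150 nM human 12hLO, pH 7.0 Hepes buffer, after 15 min compound preincubation.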
HT1080-NT tox: kills 2HG-producing HT-1080-NT fibrosarcoma cells. HT-1080-NT fibrosarcoma viability, CellTiter-Glo ATP luminescence, 48 h. Potency, µM (titrated, usually from 46.1 µM), without a hit: at the top dose activity, negative = less viability, most hits filed as cytotoxic. 1.6% of 360,000 active. AID 686970;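 note: NT is the 2HG producing partner of a matched IDH1 knockdown line; potency is the fitted concentration of half-maximal effect; 0% = DMSO-treated cells and -100% = media-only wells without cells; nearly all actives have a fitted effect of over 55% in size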
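Compounds were tested in concentration-response format on HT-1080-NT cells for 48 hours at 37 degrees C. Cell viability came from CellTiter-Glo luminescence; curves were classified by r2, response magnitude and activity.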
IL-1B inflam inh: inflammasome signaling inhibition, IL-1 beta readout; activity change, % at 57.5 µM; THP-1 LPS/ATP IL-1B secretion, AlphaLISA, 16 h; hits give low values; 4.7% of 360,000 active; AID 743279; in the data active = activity change below about -50%; inconclusive = mostly about -30% to -49%
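THP-1 cells pretreated 1 hr with compounds (up to 57.5 uM final), then stimulated with LPS (250 ng/mL final) plus ATP (1.25 mM final); secreted IL-1B measured by AlphaLISA after 16 hr, decreased signal indicating inhibition.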
TDP1 cell CPT: DT40-hTDP1 cell growth loss with CPT | AID 686979 | chicken DT40 Tdp1-/-;hTDP1 cells + 20 nM CPT, ATP luminescence, 48 h | Potency, µM (doses to about 46.2 µM), for the others: top-dose activity change, negative = growth inhibition, usual class: inhibitors | 12% of 420,000 active; note: potency is the fitted concentration of half-maximal effect; nearly all actives have a fitted effect of over 55% in size
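Chicken DT40 Tdp1-/- cells complemented with human TDP1, 400 cells/well, exposed to compounds plus 20 nM camptothecin for at least 48 h at 37 C; viability read as ATP content by CellTiter-Glo luminescence.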
DT40 TDP1 no CPT: qHTS for Inhibitors of human tyrosyl-DNA phosphodiesterase 1 (TDP1): qHTS in cells in absence of CPT. 15% of 420,000 active. DT40 Tdp1-/- hTDP1 cells, no CPT, ATP luminescence, 48 h. AID 686978, 2013. Potency, µM (titrated, usually from 46.2 µM), for the others: at the highest dose activity change, negative = growth inhibition, actives largely listed as inhibitors; note: potency is the fitted concentration of half-maximal effect; nearly all actives have a fitted effect of over 55% in size
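Chicken DT40 Tdp1-/- cells stably complemented with human TDP1 were seeded at 400 cells/well with DMSO in place of 20 nM camptothecin. After compound pinning, cells grew at least 48 hr at 37 °C; viability read by CellTiter-Glo luminescence.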
HT1080 IDH1KD tx: toxicity to HT-1080 IDH1 knockdown cells (counter line); HT-1080 IDH1 knockdown viability, ATP luminescence, 48 h; Potency, µM (top dose mostly 46.1 µM), for inactives: at the top dose activity, negative = toxicity, usual class: cytotoxic; 2% of 360,000 active; AID 686971;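 note: potency is the fitted concentration of half-maximal effect; 0% = DMSO wells and -100% = cell-free medium wells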
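Luminescent ATP read-out (CellTiter-Glo, 10 min at room temperature) after 48 h compound exposure at 37 °C gave viability of IDH1-knockdown HT-1080 cells. Activity was normalised to DMSO and cell-free wells, then fitted as concentration-response curves.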
* hit, by the source's call; i = inactive; ? = inconclusive; / = no result shown; [ ] = another dose, or the depositor's remark. The full list was thinned out, with hits kept by preference. Unless noted, calls come from the whole dose curve; as a rule, active = well fitted curve in the direction sought with a large enough effect; inconclusive = small, poorly fitted or top-dose-only effect, or another doubt; inactive = no such curve, though single readings can be large; an effect the other way counts as inactive or inconclusive. Unless noted, % is set by controls: 0 for no effect and ±100 for the full control effect.

SMILES	ALOX12 inh	HT1080-NT tox	IL-1B inflam inh	TDP1 cell CPT	DT40 TDP1 no CPT	HT1080 IDH1KD tx
O=C(C[C@@H]1C/C=C\CCC(=O)OC[C@H](Cc2ccccc2)NC1=O)N[C@@H](CO)Cc1ccccc1	-7.0%	17.5%	-3.7	?	?	9.3%
Cc1ccc(-n2c(O)c(C=Nc3ccc4c(c3)OCO4)c3ccccc3c2=O)cc1C	13.2%	11.6%	25.0	7.31µM*	?	-13.6%
Oc1ccc(/C=N/NC(=S)Nc2cccnc2)cc1	-15.2%	19.7%	-24.8	-34.8%	?	0.5%
Cc1ccc(C)c(NC(=O)CN(C)C(=O)c2ccc(-c3cccc(C(F)(F)F)c3)o2)c1	-5.0%	-3.4%	-16.2	?	14.6µM*	5.1%
O=c1c2ccccc2nnn1CSc1ccccc1F	-7.8%	8.4%	6.6	?	?	14.3%
COc1ccc(C(CC(=O)c2ccccc2)S(=O)(=O)c2ccc(C)cc2)cc1 (stereo unspecified)	-5.0%	15.9%	-29.2	?	14.1µM*	1.3%
c1ccc(C2CCCN(Cc3nc(CC4CC4)no3)CC2)cc1 (stereo unspecified)	-28.1%	-5.5%	-3.3	-12.3%	-19.3%	-11.9%
Cc1cc(Cl)ccc1C(O)c1ncc(-c2ccc(F)cc2)[nH]1 (stereo unspecified)	/	?	-13.6	?	?	20.6µM*
CC(C)c1cccc(NC(=O)c2cccc3ncccc23)c1	30.1%	/	/	/	/	/
CCCCn1nc(C(=O)Nc2nc(C(C)=O)cs2)c2ccccc2c1=O	13.1%	/	/	/	/	/
CCOCCn1c(CN2CCc3ccccc3C2)nc2c1c(=O)n(C)c(=O)n2C	26.1%	13.3%	60.9	23.1µM*	10.3µM*	10.6%
O=C(CSc1nnc(-c2ccc(O)cc2)n1Cc1ccco1)c1ccccc1	1.3%	5.6%	-15.9	-18.2%	?	16.5%
COc1c(Cl)cc(C(=O)Nc2cccc(-c3nc4ccccc4[nH]3)c2)cc1Cl	0.0%	/	/	?	23.1µM*	/
CCOc1ccc(CCNC(=O)CCNC(=O)c2ccco2)cc1OCC	2.8%	-1.0%	-7.1	-23.7%	19.6%	6.1%
CCC(C)c1ccccc1NC(=S)NC(=O)c1ccco1 (stereo unspecified)	?	3.6%	0.0	23.1µM*	13µM*	11.5%
COCCN(Cc1ccccc1)C(=O)c1cccc(S(=O)(=O)N2CCN(c3ccccc3)CC2)c1	4.8%	-3.7%	-5.5	?	16.4µM*	-2.0%
O=C(Cc1ccc(Cl)cc1)NCCS(=O)(=O)N1CCN(c2ccccc2F)CC1	?	?	4.2	5.17µM*	5.8µM*	?
CN(Cc1cc(C[C@H]2CNCC[C@H]2CC(=O)N2CCN(c3ccccc3)CC2)no1)c1ccccc1	23.0%	/	/	/	/	/
O=S(=O)(NC(c1ccccc1)c1cccs1)c1cccs1 (stereo unspecified)	4.9%	/	/	/	/	/
CC(C)n1cc(CN2CCC(Oc3ccc(C(=O)N4CCCC4)cc3)CC2)cn1	0.0%	8.2%	i	-9.6%	-9.5%	18.9%
CCOC(=O)c1ccc(NC(=O)Nc2nncs2)cc1	8.8%	1.16µM*	29.5	0.0184µM*	0.0065µM*	0.92µM*
Cc1cccc(CNc2nc3cnc(-c4ccc(F)cc4)cc3n2C)c1	-10.8%	/	/	/	/	/
Cc1ccc(Cn2c(SCc3ccc(C(=O)NC4CCCCC4)cc3)nc3ccncc32)cc1	-20.2%	/	/	?	20.6µM*	/
CC(C)c1ccc(C(NC(=O)c2nn(C)c(=O)c3ccccc23)c2cccs2)cc1 (stereo unspecified)	1.3%	/	/	/	/	/
Cc1ccc(CNC(=O)N2CCCCCNC(=O)[C@@H]3CCC[C@@H]32)cc1	44.1%	/	/	/	/	/
SMILES	ALOX12 inh	HT1080-NT tox	IL-1B inflam inh	TDP1 cell CPT	DT40 TDP1 no CPT	HT1080 IDH1KD tx
COc1ccc(/C=C(/C(=O)NCc2ccccc2)c2ccccc2)cc1	-14.9%	-0.5%	-7.7	?	20.6µM*	1.2%
CCc1ccc(NC(=O)CSc2nc3ccccc3c(=O)n2CCC(=O)NC2CCCCC2)cc1	-9.8%	/	/	-1.8%	2.5%	/
CCOc1ccc(CCNC(=O)COC(=O)c2[nH]c(C)c(C(C)=O)c2C)cc1OCC	-0.6%	-17.0%	-6.6	?	20.6µM*	?
CC(C)(C)c1cc(CSC(=S)NC2CCS(=O)(=O)C2)c(Br)c(C(C)(C)C)c1 (stereo unspecified)	25.6%	?	-58.3*	6.51µM*	11.6µM*	?
COc1ccc(Cl)cc1/C=C/c1ccc2cccc(O)c2n1	0.0%	?	92.6	20.6µM*	?	?
C=CCSc1nc2c(c(=O)n(C)c(=O)n2C)n1Cc1ccc(Cl)cc1	3.5%	/	/	/	/	/
COc1ccc(CCNC(=O)CCCn2c(=O)c3cccn3c3ccccc32)cc1OC	-21.1%	/	/	16.4µM*	13µM*	/
COc1ccc(CCNc2ccc(C(=O)O)cc2[N+](=O)[O-])cc1OC	-9.5%	2.1%	27.5	8.6%	8.5%	-0.1%
Cc1nn(CCCC(=O)Nc2ccccc2C(F)(F)F)c(=O)c2c1sc1ccccc12	0.0%	/	/	-29.3%	?	/
c1coc(-c2cnc3ccccc3n2)c1	39.8µM*	5.5%	-11.5	22.9%	-1.6%	12.5%
Cc1cc(C)c(C)c(OCC(=O)NCc2nc(-c3ccc(Cl)cc3)no2)c1	-2.0%	/	/	/	/	/
CCCCn1nc(C(=O)N[C@@H](CCSC)c2nc3ccccc3[nH]2)c2ccccc2c1=O	220.8%	?	-21.1	25.9µM*	?	?
COc1ccc(Oc2c(C(F)(F)F)oc3cc(OC(C)=O)ccc3c2=O)cc1	-21.5%	/	/	/	/	/
CCCN1C(=O)c2ccccc2NC1c1ccc(Cl)c(Cl)c1 (stereo unspecified)	?	-0.3%	-1.4	?	?	-2.0%
COC(=O)c1cc(-c2ccc(C)cc2)n[nH]1	8.8%	10.9%	-10.9	-25.6%	-14.0%	10.6%
CCOC(=O)C1(CC2CCCCO2)CCN(Cc2cn[nH]c2-c2cccc(F)c2)CC1 (stereo unspecified)	2.3%	1.4%	21.8	16.4µM*	10.3µM*	-0.7%
c1ccc(Cn2c(-c3ccco3)nc3nc4ccccc4nc32)cc1	?	?	-9.0	12.6µM*	?	?
S=C1NCCc2ccc(Cl)cc2C1c1ccccc1 (stereo unspecified)	?	-11.4%	5.8	?	23.1µM*	-24.2%
CCOC(=O)C1CCN(C(c2cccnc2)c2c(NC(=O)c3ccco3)sc(C)c2C)CC1 (stereo unspecified)	-6.1%	-18.8%	-28.9	1.64µM*	1.84µM*	?
CC(=O)Nc1ccc(NC(=S)NC(=O)/C=C/c2ccco2)cc1	0.0%	-19.3%	31.5	?	?	-28.9%
